According to article PMC11062922 (Nature Chemical Biology, 2023):

Legend:
MARK4 = details: compound concentrations:3nM, 10nM, 30nM, 100nM, 300nM, 1000nM, 3000nM, 30000nM,R2:0.98999073963654005,slope:9.1146195696381707,EC50 Standard Error, by the legend:Standard error of the EC50 estimation as provided by the drc package.
NEK1 = details: compound concentrations:3nM, 10nM, 30nM, 100nM, 300nM, 1000nM, 3000nM, 30000nM,R2:0.97961263644427599,slope:0.99029629152452003,EC50 Standard Error, by the legend:Standard error of the EC50 estimation as provided by the drc package.
NUAK1 = details: compound concentrations:3nM, 10nM, 30nM, 100nM, 300nM, 1000nM, 3000nM, 30000nM,R2:0.91267183430565202,slope:2.53834648929845,EC50 Standard Error, by the legend:Standard error of the EC50 estimation as provided by the drc package.
PAK4 = details: compound concentrations:3nM, 10nM, 30nM, 100nM, 300nM, 1000nM, 3000nM, 30000nM,R2:0.99818475591728295,slope:0.99089042450123299,EC50 Standard Error, by the legend:Standard error of the EC50 estimation as provided by the drc package.
PDPK1;PDPK2P = details: compound concentrations:3nM, 10nM, 30nM, 100nM, 300nM, 1000nM, 3000nM, 30000nM,R2:0.91971580292243504,slope:1.29280126727837,EC50 Standard Error, by the legend:Standard error of the EC50 estimation as provided by the drc package.
PHKG2 = details: compound concentrations:3nM, 10nM, 30nM, 100nM, 300nM, 1000nM, 3000nM, 30000nM,R2:0.987331752692992,slope:1.79353666450797,EC50 Standard Error, by the legend:Standard error of the EC50 estimation as provided by the drc package.
PLK4 = details: compound concentrations:3nM, 10nM, 30nM, 100nM, 300nM, 1000nM, 3000nM, 30000nM,R2:0.98129496676024397,slope:1.0145275307596699,EC50 Standard Error, by the legend:Standard error of the EC50 estimation as provided by the drc package.
PRKD2 = details: compound concentrations:3nM, 10nM, 30nM, 100nM, 300nM, 1000nM, 3000nM, 30000nM,R2:0.99348954984815097,slope:2.8520769192550901,EC50 Standard Error, by the legend:Standard error of the EC50 estimation as provided by the drc package.
PRKD3 = details: compound concentrations:3nM, 10nM, 30nM, 100nM, 300nM, 1000nM, 3000nM, 30000nM,R2:0.98624890214185301,slope:1.3007514421669799,EC50 Standard Error, by the legend:Standard error of the EC50 estimation as provided by the drc package.
Q6ZSR9 = Q6ZSR9 (human, UniProt Q6ZSR9); details: compound concentrations:3nM, 10nM, 30nM, 100nM, 300nM, 1000nM, 3000nM, 30000nM,R2:0.98031780619019204,slope:1.5136598557560801,EC50 Standard Error, by the legend:Standard error of the EC50 estimation as provided by the drc package.
RET = details: compound concentrations:3nM, 10nM, 30nM, 100nM, 300nM, 1000nM, 3000nM, 30000nM,R2:0.99332600963227702,slope:0.91132357301438205,EC50 Standard Error, by the legend:Standard error of the EC50 estimation as provided by the drc package.
SIK2 = details: compound concentrations:3nM, 10nM, 30nM, 100nM, 300nM, 1000nM, 3000nM, 30000nM,R2:0.98900734002019797,slope:1.1146515084845601,EC50 Standard Error, by the legend:Standard error of the EC50 estimation as provided by the drc package.
SLK = details: compound concentrations:3nM, 10nM, 30nM, 100nM, 300nM, 1000nM, 3000nM, 30000nM,R2:0.98664495046468503,slope:1.29889224696913,EC50 Standard Error, by the legend:Standard error of the EC50 estimation as provided by the drc package.
STK10 = details: compound concentrations:3nM, 10nM, 30nM, 100nM, 300nM, 1000nM, 3000nM, 30000nM,R2:0.96114701391993196,slope:1.3567914051898999,EC50 Standard Error, by the legend:Standard error of the EC50 estimation as provided by the drc package.
STK11 = details: compound concentrations:3nM, 10nM, 30nM, 100nM, 300nM, 1000nM, 3000nM, 30000nM,R2:0.98533886968205897,slope:6.0517648666997097,EC50 Standard Error, by the legend:Standard error of the EC50 estimation as provided by the drc package.
STK26 = details: compound concentrations:3nM, 10nM, 30nM, 100nM, 300nM, 1000nM, 3000nM, 30000nM,R2:0.89438319987914305,slope:6.7801376871061398,EC50 Standard Error, by the legend:Standard error of the EC50 estimation as provided by the drc package.
STK3 = details: compound concentrations:3nM, 10nM, 30nM, 100nM, 300nM, 1000nM, 3000nM, 30000nM,R2:0.98274097972393204,slope:1.3616846231778099,EC50 Standard Error, by the legend:Standard error of the EC50 estimation as provided by the drc package.
STK4 = details: compound concentrations:3nM, 10nM, 30nM, 100nM, 300nM, 1000nM, 3000nM, 30000nM,R2:0.95767016983562303,slope:1.48085900140722,EC50 Standard Error, by the legend:Standard error of the EC50 estimation as provided by the drc package.
TGFBR2 = details: compound concentrations:3nM, 10nM, 30nM, 100nM, 300nM, 1000nM, 3000nM, 30000nM,R2:0.91957544903751998,slope:0.85257672285703501,EC50 Standard Error, by the legend:Standard error of the EC50 estimation as provided by the drc package.
HSP90B1 = system: HSP90B1; parameters: species or system human, MV4-11 + K-562 + COLO205 + SK-N-BE2 + OVCAR-8; details: read-out: apparent Kd; compound concentrations:100 nM and 1000 nM (sheet 'Samples'); n = 1

Sequence of Q6ZSR9 (Q6ZSR9 whole entry, looked up): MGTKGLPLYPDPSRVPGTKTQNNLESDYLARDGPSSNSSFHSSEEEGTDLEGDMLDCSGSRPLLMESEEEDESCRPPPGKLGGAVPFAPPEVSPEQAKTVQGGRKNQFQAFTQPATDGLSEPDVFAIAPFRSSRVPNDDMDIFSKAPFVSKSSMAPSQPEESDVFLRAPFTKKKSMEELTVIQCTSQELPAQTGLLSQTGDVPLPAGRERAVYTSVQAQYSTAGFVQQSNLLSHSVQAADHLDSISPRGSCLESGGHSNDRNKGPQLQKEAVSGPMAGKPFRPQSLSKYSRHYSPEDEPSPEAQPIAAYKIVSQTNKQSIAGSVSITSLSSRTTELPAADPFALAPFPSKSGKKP

TAK659 was tested, and the EC50 (MARK4) was 1050 nM, the Kd (MARK4; read-out: apparent Kd) was 1050 nM and the EC50 (NEK1) was 589 nM. The Kd (NEK1; read-out: apparent Kd) was 529 nM, the EC50 (NUAK1) was 1020 nM and the Kd (NUAK1; read-out: apparent Kd) was 312 nM. For the same molecule, the EC50 (PAK4) was 336 nM, the Kd (PAK4; read-out: apparent Kd) was 276 nM and the EC50 (PDPK1;PDPK2P) was 639 nM. For the same molecule, the Kd (PDPK1;PDPK2P; read-out: apparent Kd) was 639 nM, the EC50 (PHKG2) was 201 nM and the Kd (PHKG2; read-out: apparent Kd) was 201 nM. The EC50 (PLK4) was 148 nM, the Kd (PLK4; read-out: apparent Kd) was 77.2 nM and the EC50 (PRKD2) was 1010 nM. The Kd (PRKD2; read-out: apparent Kd) was 895 nM, the EC50 (PRKD3) was 1410 nM and the Kd (PRKD3; read-out: apparent Kd) was 1180 nM. The EC50 (Q6ZSR9) was 566 nM, the Kd (Q6ZSR9; read-out: apparent Kd) was 493 nM and the EC50 (RET) was 22.7 nM. It also gave a Kd (RET; read-out: apparent Kd) of 12.1 nM, an EC50 (SIK2) of 260 nM and a Kd (SIK2; read-out: apparent Kd) of 140 nM. The EC50 (SLK) was 516 nM, the Kd (SLK; read-out: apparent Kd) was 516 nM and the EC50 (STK10) was 725 nM. It also gave a Kd (STK10; read-out: apparent Kd) of 725 nM, an EC50 (STK11) of 1150 nM and a Kd (STK11; read-out: apparent Kd) of 1150 nM. For the same molecule, the EC50 (STK26) was 363 nM, the Kd (STK26; read-out: apparent Kd) was 275 nM and the EC50 (STK3) was 742 nM. For the same molecule, the Kd (STK3; read-out: apparent Kd) was 683 nM, the EC50 (STK4) was 628 nM and the Kd (STK4; read-out: apparent Kd) was 567 nM. For the same molecule, the EC50 (TGFBR2) was 3720 nM and the Kd (TGFBR2; read-out: apparent Kd) was 2960 nM.

Molecule `CCn1c(-c2nonc2N)nc2c(C#CC(C)(C)O)nc(OCCN)cc21.CCn1c(-c2nonc2N)nc2c(C#CC(C)(C)O)nc(OCCN)cc21.Cl.Cl` [GSK902056A] has a potency estimated from few doses (HSP90B1) of 769 nM.

`Cc1cccc(-c2nc(Nc3ccncc3)c3sccc3n2)n1` [GW869641X] was tested, and the potency estimated from few doses (HSP90B1) was 1250 nM.
